In PubChem BioAssay (Tox21):
Records with an inconclusive call do not appear. Calls of active or inactive are those of the source. Calls follow the shape of the dose curve; as a rule, active = well fitted cell-killing curve with a large enough effect in the repeat runs; inconclusive = weak or mixed curves, or effect the other way; inactive = no such curve, though single readings can be large or run the other way. Non-standard residues stand in square brackets, D forms with d. Residues, ends and D or L forms follow the SMILES beside them. pGlu = O=C1CC[C@@H](C(=O)O)N1

Assay: qHTS assay to identify small molecule antagonists of the glucocorticoid receptor (GR) signaling pathway - cell viability counter screen (AID 720693); also: nearly all actives have a fitted effect of over 55% in size
Settings: GR-bla HeLa viability, CellTiter-Glo luminescence, 18 h, with 5 nM dexamethasone present; series mostly up to 58.5 µM; viability change, negative = cytotoxic: at the top concentration
% is scaled to controls: 0 for no effect and ±100 for the full control effect; potency is read from the fitted curve at half-maximal effect.

| Compound | viability change, negative = cytotoxic | Potency |
| --- | --- | --- |
| CN[C@@H]1CCc2[nH]c3ccc(C(N)=O)cc3c2C1 | -11.7% (inactive) | – |
| FC(F)(F)C(F)(F)C(F)(F)C(F)(F)C(F)(F)C(F)(F)F | 18.4% (inactive) | – |
| Nc1ncnc2c1ncn2CCOCP(=O)(O)O | -0.202% (inactive) | – |
| CCCCCCCCCCCCCCCC(=O)OC[C@@H](NC(=O)C(Cl)Cl)[C@H](O)c1ccc([N+](=O)[O-])cc1 | -6.31% (inactive) | – |
| C/C(=C(\CCOC(=O)c1ccccc1)SS/C(CCOC(=O)c1ccccc1)=C(/C)N(C=O)Cc1cnc(C)nc1N)N(C=O)Cc1cnc(C)nc1N | 3.15% (inactive) | – |
| CCOc1cc(-c2nccc3cc(OC)c(OC)cc23)cc(OCC)c1OCC | -0.24% (inactive) | – |
| CCOC(=O)[C@H](CCc1ccccc1)N[C@@H](C)C(=O)N1CC2(C[C@H]1C(=O)O)SCCS2 | 1.46% (inactive) | – |
| CC(=O)N=c1sc(S(N)(=O)=O)nn1C | -8.07% [at 27 µM] (inactive) | – |
| CN1[C@@H]2CCC[C@H]1CC(NC(=O)c1nn(C)c3ccccc13)C2 (stereo not given in full) | 1.49% (inactive) | – |
| O=C(O[C@H]1CN2CCC1CC2)N1CCc2ccccc2[C@@H]1c1ccccc1 | 6.48% (inactive) | – |
| CCC[C@@]1(CCc2ccccc2)CC(O)=C([C@H](CC)c2cccc(NS(=O)(=O)c3ccc(C(F)(F)F)cn3)c2)C(=O)O1 | -15.6% (inactive) | – |
| COC1=C(C(=O)O)N2C(=O)[C@@H](NC(=O)[C@H](N)C3=CCC=CC3)[C@H]2SC1 | 10.7% (inactive) | – |
| CCCCc1cc2c(=O)c(C(=O)OC)c[nH]c2cc1OCc1ccccc1 | -1.36% (inactive) | – |
| CCCCCCCCCCCCCCCCCC(=O)[O][Al] | -6.37% (inactive) | – |
| CCNC(=O)[C@@H]1CCCN1C(=O)[C@H](CCCN=C(N)N)NC(=O)[C@H](CC(C)C)NC(=O)[C@@H](Cc1c[nH]c2ccccc12)NC(=O)[C@H](Cc1ccc(O)cc1)NC(=O)[C@H](CO)NC(=O)[C@H](Cc1c[nH]c2ccccc12)NC(=O)[C@H](Cc1cnc[nH]1)NC(=O)[C@@H]1CCC(=O)N1 | – | 19 µM (active) |
| C/C=C(/CC[C@@H](C)[C@H]1CC[C@H]2C3=CC[C@H]4[C@H](C)[C@@H](O)CC[C@]4(C)[C@H]3CC[C@]12C)C(C)C | -1.3% (inactive) | – |
| O=C(Nc1ccc(Br)cc1)c1cc(Br)c(Br)s1 | – | 21.3 µM (active) |
| COc1ccccc1N1CCN(CCCC(=O)c2ccc(F)cc2)CC1 | 2.19% (inactive) | – |

| Compound | viability change, negative = cytotoxic | Potency |
| --- | --- | --- |
| C[C@H](N)C(=O)N[C@@H](C)P(=O)(O)O | 7.83% (inactive) | – |
| NC[C@@H]1O[C@H](O[C@H]2[C@@H](O)[C@H](O[C@@H]3[C@@H](O)[C@H](N)C[C@H](N)[C@H]3O[C@H]3O[C@H](CO)[C@@H](O)[C@H](O)[C@H]3N)O[C@@H]2CO)[C@H](N)[C@@H](O)[C@@H]1O | 0.626% (inactive) | – |
| O=P(O)(O)C(Sc1ccc(Cl)cc1)P(=O)(O)O | -5.07% (inactive) | – |
| CC[C@H](C)[C@H](NC(=O)[C@H](Cc1ccccc1)NC(=O)[C@H](C)NC(=O)[C@H](CC(=O)O)NC(=O)[C@H](CCCCN)NC(=O)[C@H](CO)NC(=O)[C@@H]1CCCN1C(=O)[C@@H]1CCC(=O)N1)C(=O)NCC(=O)N[C@@H](CC(C)C)C(=O)N[C@@H](CCSC)C(N)=O ([pGlu]PSKDAFIGLM-NH2) | 18.5% (inactive) | – |
| Cc1cccc(Nc2ncccc2C(=O)O)c1C | -11.6% (inactive) | – |
| CCCCCC(O)/C=C/C=O (stereo not given) | 2.74% (inactive) | – |
| OCCO[C@@H]1[C@@H](O)[C@H](O)[C@@H](CO)O[C@@H]1O | 0.811% (inactive) | – |
| N[C@H](CCC(=O)O)C(=O)O | 17.9% (inactive) | – |
| CC(O)CN(C)C (stereo not given) | 7.79% (inactive) | – |
| Cc1ccc(C2(O)CCN(CCCC(=O)c3ccc(F)cc3)CC2)cc1 | 0.454% (inactive) | – |
| CO[C@H]1O[C@@H]2O[C@@]3(C)CC[C@H]4[C@H](C)CC[C@@H]([C@H]1C)[C@@]24OO3 | -0.776% (inactive) | – |
| CC1=C(/C=C/C(C)=C/C=C/C(C)=C/C(=O)Oc2c(C)c(C)c3c(c2C)CC[C@@](C)(CCC[C@H](C)CCC[C@H](C)CCCC(C)C)O3)C(C)(C)CCC1 | 2.11% (inactive) | – |
| O=C(O)[C@@H](O)[C@H](O)[C@H](O)[C@@H](O)C(=O)O (tested in a mixture with another compound) | -4.73% (inactive) | – |
| O=C(Cn1c(=O)sc2ccc(Cl)cc21)N1CCN(CCO)CC1 | -1.09% (inactive) | – |
| NS(=O)(=O)c1cc2c(cc1Cl)NC(Cc1ccccc1)NS2(=O)=O (stereo not given) | -0.418% (inactive) | – |
| c1cnc2cc3c(cc2n1)[C@@H]1CNC[C@H]3C1 | 5.24% (inactive) | – |
| NCCCC[C@H](NC(=O)[C@@H]1CCCN1C(=O)[C@@H]1CSSC[C@H](N)C(=O)N[C@@H](Cc2ccccc2)C(=O)N[C@@H](Cc2ccccc2)C(=O)N[C@@H](CCC(N)=O)C(=O)N[C@@H](CC(N)=O)C(=O)N1)C(=O)NCC(N)=O | -7.47% (inactive) | – |
